Experimental data: PubChem BioAssay AID651871 (Sanford-Burnham Center for Chemical Genomics, 2012)
Several values for one entry are separate records, joined by “and”; a condition that tells them apart may be missing. Equal entries are not always repeated.

Tested on: HL-1
Assay: protection of cardiomyocytes from stress damage, SAR follow-up, cell-based, panel, H9c2 and HL-1, ATP luminescence, set 2 (AID 651871);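 also: cells exposed to stressor for 2 h before ATP readout; reference of the scale not given here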
Conditions: H9c2/HL-1 cardiomyocytes, 2-deoxyglucose stress, with 2-deoxyglucose, run 3, at 79 µM (top of the series)

| SMILES | activity (protection/inhibition) |
| --- | --- |
| COc1ccc2c(c1OC)C(=O)N1c3ccccc3C(=O)N(Cc3cccc(Cl)c3Cl)C21 (stereo not drawn) | 35.1% and -7.14% |
| CCOC(=O)c1cccc(NC(=O)CNC(=O)c2cc(-c3cc(OC)c(OC)c(OC)c3)nc3ccccc23)c1 | 95.7% |
| COc1ccc2nc(-c3cc(OC)c(OC)c(OC)c3)cc(C(=O)NCC(=O)Nc3ccc(C(C)=O)cc3)c2c1 | 38.8% |
